According to PubChem BioAssay AID1159580 (chemical genetic matrix, 2015):
In all, about 5,500 compounds went through this assay and about 2,000 (36%) were called active. Inconclusive results (about 18%) are left out. No stated cut-off is given here; in the data, active means normalized growth mostly below about 0.91 (no sharp cut-off); inconclusive means no clear call, values can overlap the other calls; inactive means mostly above about 0.92. This is one part of the list.

Experiment: chemical genetic growth profiling, strain panel (AID 1159580);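 further: tested at 20 µM; growth read once vehicle control cultures reached saturation at 30 °C; 1 = growth at the plate median or of vehicle wells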
Settings: growth OD

Measured: normalized growth

C=CC(C)(O)CC/C=C(\C)CCC=C(C)C (stereo not drawn)
active: S. cerevisiae deletion strains, locus YLR221C, strain rsa3, stronger effect = lower value 0.9 | S. cerevisiae deletion strains, locus YLR262C, strain YPT6 (second series), stronger effect = lower value 0.842 | S. cerevisiae deletion strains, locus YLR320W, strain mms22, stronger effect = lower value 0.846 | S. cerevisiae deletion strains, locus YLR357W, strain rsc2, stronger effect = lower value 0.81 | S. cerevisiae deletion strains, locus YMR125W, strain sto1, stronger effect = lower value 0.828 | S. cerevisiae deletion strains, locus YNL071W, strain lat1, stronger effect = lower value 0.85 | S. cerevisiae deletion strains, locus YNL233W, strain BNI4, stronger effect = lower value 0.788 | S. cerevisiae deletion strains, locus YNL248C, strain rpa49, stronger effect = lower value 0.883 | S. cerevisiae deletion strains, locus YOR001W, strain rrp6, stronger effect = lower value 0.887 | S. cerevisiae deletion strains, locus YOR083W, strain WHI5, stronger effect = lower value 0.882 | S. cerevisiae deletion strains, locus YOR270C, strain vph1, stronger effect = lower value 0.757 | S. cerevisiae deletion strains, locus YPL051W, strain arl3, stronger effect = lower value 0.907 | S. cerevisiae deletion strains, locus YPL078C, strain atp4, stronger effect = lower value 0.863 | S. cerevisiae deletion strains, locus YPL106C, strain sse1, stronger effect = lower value 0.793
inactive: S. cerevisiae deletion strains, locus YKL009W, strain mrt4, stronger effect = lower value 0.952 | S. cerevisiae deletion strains, locus YKL068W, stronger effect = lower value 0.994 | S. cerevisiae deletion strains, locus YKL085W, strain MDH1 (second series), stronger effect = lower value 0.996 | S. cerevisiae deletion strains, locus YKL085W, strain MDH1, stronger effect = lower value 0.996 | S. cerevisiae deletion strains, locus YKL160W, strain elf1, stronger effect = lower value 0.903 | S. cerevisiae deletion strains, locus YKL190W, strain CNB1, stronger effect = lower value 0.97 | S. cerevisiae deletion strains, locus YKR001C, strain vps1, stronger effect = lower value 1 | S. cerevisiae deletion strains, locus YKR026C, strain gcn3, stronger effect = lower value 0.951 | S. cerevisiae deletion strains, locus YKR091W, strain srl3, stronger effect = lower value 0.97 | S. cerevisiae deletion strains, locus YLL001W, strain dnm1, stronger effect = lower value 0.978 | S. cerevisiae deletion strains, locus YLL026W, stronger effect = lower value 0.972 | S. cerevisiae deletion strains, locus YLL041C, strain sdh2, stronger effect = lower value 0.973 | S. cerevisiae deletion strains, locus YLR027C, strain aat2, stronger effect = lower value 0.967 | S. cerevisiae deletion strains, locus YLR039C, strain RIC1, stronger effect = lower value 0.882 | S. cerevisiae deletion strains, locus YLR058C, strain SHM2, stronger effect = lower value 0.949 | S. cerevisiae deletion strains, locus YLR102C, strain apc9, stronger effect = lower value 1 | S. cerevisiae deletion strains, locus YLR113W, strain HOG1, stronger effect = lower value 0.868 | S. cerevisiae deletion strains, locus YLR258W, strain gsy2, stronger effect = lower value 0.966 | S. cerevisiae deletion strains, locus YLR262C, strain YPT6, stronger effect = lower value 0.926 | S. cerevisiae deletion strains, locus YLR268W, strain sec22, stronger effect = lower value 1 | S. cerevisiae deletion strains, locus YLR330W, strain CHS5, stronger effect = lower value 0.925 | S. cerevisiae deletion strains, locus YLR342W, strain FKS1 (second series), stronger effect = lower value 0.878 | S. cerevisiae deletion strains, locus YLR342W, strain FKS1, stronger effect = lower value 0.974 | S. cerevisiae deletion strains, locus YLR370C, strain arc18, stronger effect = lower value 0.921 | S. cerevisiae deletion strains, locus YLR371W, strain rom2, stronger effect = lower value 0.962 | S. cerevisiae deletion strains, locus YLR384C, strain iki3, stronger effect = lower value 0.98 | S. cerevisiae deletion strains, locus YLR418C, strain cdc73, stronger effect = lower value 0.911 | S. cerevisiae deletion strains, locus YML016C, strain PPZ1, stronger effect = lower value 0.996 | S. cerevisiae deletion strains, locus YML032C, strain rad52, stronger effect = lower value 0.926 | S. cerevisiae deletion strains, locus YML120C, strain ndi1, stronger effect = lower value 0.919 | S. cerevisiae deletion strains, locus YML124C, strain tub3, stronger effect = lower value 1.01 | S. cerevisiae deletion strains, locus YMR058W, strain fet3, stronger effect = lower value 0.95 | S. cerevisiae deletion strains, locus YMR078C, strain ctf18, stronger effect = lower value 1.01 | S. cerevisiae deletion strains, locus YMR129W, stronger effect = lower value 0.967 | S. cerevisiae deletion strains, locus YMR205C, strain PFK2, stronger effect = lower value 0.911 | S. cerevisiae deletion strains, locus YMR223W, strain ubp8, stronger effect = lower value 0.957 | S. cerevisiae deletion strains, locus YMR231W, strain pep5, stronger effect = lower value 0.999 | S. cerevisiae deletion strains, locus YMR307W, strain GAS1, stronger effect = lower value 0.621 | S. cerevisiae deletion strains, locus YNL067W, strain RPL9B, stronger effect = lower value 0.943 | S. cerevisiae deletion strains, locus YNL153C, strain GIM3, stronger effect = lower value 0.921 | S. cerevisiae deletion strains, locus YNL183C, strain NPR1, stronger effect = lower value 0.948 | S. cerevisiae deletion strains, locus YNL209W, strain ssb2, stronger effect = lower value 0.977 | S. cerevisiae deletion strains, locus YNL250W, strain rad50, stronger effect = lower value 0.994 | S. cerevisiae deletion strains, locus YNL271C, strain bni1, stronger effect = lower value 1 | S. cerevisiae deletion strains, locus YNL298W, strain CLA4, stronger effect = lower value 0.951 | S. cerevisiae deletion strains, locus YNL307C, strain MCK1, stronger effect = lower value 1 | S. cerevisiae deletion strains, locus YNL322C, strain KRE1 (second series), stronger effect = lower value 0.993 | S. cerevisiae deletion strains, locus YNR049C, strain mso1, stronger effect = lower value 0.966 | S. cerevisiae deletion strains, locus YNR052C, strain pop2, stronger effect = lower value 0.933 | S. cerevisiae deletion strains, locus YOL006C, strain TOP1, stronger effect = lower value 0.816 | S. cerevisiae deletion strains, locus YOL012C, strain htz1 0.833 | S. cerevisiae deletion strains, locus YOL147C, strain pex11, stronger effect = lower value 0.987 | S. cerevisiae deletion strains, locus YOR061W, strain CKA2, stronger effect = lower value 0.977 | S. cerevisiae deletion strains, locus YOR069W, strain VPS5, stronger effect = lower value 0.984 | S. cerevisiae deletion strains, locus YOR070C, strain gyp1, stronger effect = lower value 0.981 | S. cerevisiae deletion strains, locus YOR080W, strain dia2, stronger effect = lower value 0.972 | S. cerevisiae deletion strains, locus YOR106W, strain vam3, stronger effect = lower value 0.881 | S. cerevisiae deletion strains, locus YOR136W, strain idh2, stronger effect = lower value 1.01 | S. cerevisiae deletion strains, locus YOR144C, strain elg1, stronger effect = lower value 0.999 | S. cerevisiae deletion strains, locus YOR184W, strain ser1, stronger effect = lower value 0.941 | S. cerevisiae deletion strains, locus YOR231W, strain MKK1, stronger effect = lower value 0.873 | S. cerevisiae deletion strains, locus YOR265W, strain rbl2, stronger effect = lower value 0.983 | S. cerevisiae deletion strains, locus YOR290C, strain snf2, stronger effect = lower value 0.875 | S. cerevisiae deletion strains, locus YOR316C, strain cot1, stronger effect = lower value 0.997 | S. cerevisiae deletion strains, locus YPL055C, strain LGE1, stronger effect = lower value 0.88 | S. cerevisiae deletion strains, locus YPL240C, strain hsp82, stronger effect = lower value 0.96 | S. cerevisiae deletion strains, locus YPL241C, strain CIN2, stronger effect = lower value 1 | S. cerevisiae deletion strains, locus YPL256C, strain CLN2, stronger effect = lower value 0.838 | S. cerevisiae deletion strains, locus YPR119W, strain clb2, stronger effect = lower value 1.02 | S. cerevisiae deletion strains, locus YPR141C, strain kar3, stronger effect = lower value 1 | S. cerevisiae deletion strains, locus YPR163C, strain tif3, stronger effect = lower value 1.02 | S. cerevisiae deletion strains, locus YPR167C, strain met16, stronger effect = lower value 0.988 | S. cerevisiae deletion strains, strain wtn01, stronger effect = lower value 0.99 | S. cerevisiae strains, strain wild type, stronger effect = lower value 0.924
